# Measured values reported in the supplement of paper PMC11417369.
# Whole data set: some 25,000 sequences, median “ln(normalized median fluorescence intensity)” near 9.3, cut for the highest 2% near 10. The list comes from a sample in which the highest values are over-represented; it also holds similar and randomly drawn sequences.
# Tested on: PF3D7_0420300 AP2 domain 1 (GST-tagged)
# Test: gcPBM binding intensity (ln(normalized median fluorescence intensity)); higher = stronger DNA binding
# In short: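 An Agilent 4 × 180k array carrying primer-extended double-stranded 36-bp intergenic genomic probes and negative controls received GST-tagged P. falciparum DNA-binding domains expressed in E. coli, about 25 μg on average, for 1 h. The binding buffer contained 1× PBS, 1% milk, 0.2 mg/ml BSA, 0.5% salmon testes DNA and 0.03% Triton X-100. Binding intensity is the top Masliner-normalised natural-log median intensity across replicate spots of either probe orientation, read after Alexa488 anti-GST antibody staining and a 488 nm scan.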
row,Sequence,gcPBM binding intensity (ln)
1,ATTTTCTTTTCCATAGTGCAATATAATTATCCATCA [GTGCAC_site9547],9.29
2,TATATATATATATACACACACACACCCATATATATA [CACACA_site2538],10
3,TATATTTTATATATGGTGCAACTTTTATTTAAATAA,8.77
4,GTAAGAAACAGACACACACACATATATATATATATA [CACACA_site794],9.79
5,AAAATACCCGGACACACACACATATATATATATATT [CACACA_site6137],9.96
6,AACACGCGCGGACACACACACACACCCACATATATA [CACACA_site5252],10.4
7,GAAGGAAATAATAGTAGTACAAATGGTAAGAAATAT [XGTACX_site5845],9.7
8,TAATTTTTTTAAAAGCGTACATTTAAAAAAAAATAT [XGTACX_site2736],8.76
9,TTGGCATACAGACACACACACACACGCCCACATATA [CACACA_site6425],10.2
10,AAAAAAAAAAAGTACACACATACATATAAATATATA [CACACA_site1809],9.46
11,AAAAAAAAAAAAGAAACACACATATATATATATATA [CACACA_site140],9.23
12,TAATAATAGAGACACACACACATAGACATATAAATA [CACACA_site6729],10.2
13,TATAGATACCTATACACACACACACGGACATATATA [CACACA_site7585],10.2
14,AAAACATACCTATATACACACATATAAATATAAATA [CACACA_site6956],9.71
15,CACACGCACAGACACACACACACACGGATATAAATA [CACACA_site6301],10.2
16,TCATAGTATAGACACACACACACACGCATATAAATA [CACACA_site6915],10.2
17,AAAACAAACAGACACACACACATATTTATATTTATA [CACACA_site7681],10.1
18,GTAAGAAACAGACACACACACATATAAATATAAATA [CACACA_site6515],10.1
19,AAAAAAAAAAAAAAAAGGGGGGGAGGGATTGAAAAA [CACACA_negctrl_site193],10
20,TGTTCTTTGTTCAGCGCATGTAAAATAAAATAAAAT [TGCATGCA_site629],9.04
21,TATATATATTTATACACACACATATATTTATATATT [CACACA_site484],9.7

row,Sequence,gcPBM binding intensity (ln)
1,TTAAACATATATTAAGCACACACAAACAAAAAAACA [CACACA_site8816],9.9
2,CAAATACAGAAACACACACACATATACATATATATA [CACACA_site3498],9.97
3,AACACCCACAGACACACACACAAAAATGATTAAAAA [CACACA_site2433],9.83
4,AAGAAAAACTAAAGAGTTCTGTTCATATCTCTTTGG [TGCATGCA_negctrl_site549],8.99
5,CATATATACACATACACACACACACGGACACGCACA [CACACA_site6910],10.2
6,TTTTCATTAAGATACTTATAATAGTTTATTAGTAAA [CACACA_negctrl_site586],8.77
7,TATAAATAAATAAACACACACAAATAAAATAAAAAA [CACACA_site7623],10.1
8,ATATTTACTCACGTCTTGCACTGAGCAAGCATTATA,9.02
9,CATGTGTTCTATATTTATGTCTAACTTTTTAATTAA [CACACA_negctrl_site904],9.43
10,AAAACACAATTTATTACACACATATATTATATATTA [CACACA_site1420],9.49
11,TCAAAAGAAATAAAAACATGCATAAAAGTAAAAATA [TGCATGCA_site832],9.33
12,TATTTTATACATATTTTACACACTAATATATACATA [CACACA_site7998],9.42
13,TATATAAAAATATACACACACAAATGTATATATATA [CACACA_site220],9.68
14,AGACAGCGCACAAACACACAAACACCCACCCACATA [CACACA_site451],10.2
15,ATAATTTGTGGACACACACACACACCGACATATATA [CACACA_site8718],10.2
16,TAAGAAATAAATAGTACACACATAGACACACGCACA [CACACA_site6821],9.92
17,ATTCATTCATATGTTACACACACACCGACACATAAA [CACACA_site5749],10
18,TATTATTCTACTATTATATTCTATATTATTTATAGT [CACACA_negctrl_site499],9.37
19,TATTACTTGATATATACACACATATAACATAAATGC [CACACA_site7783],9.45
20,CACCCACCCAGACACACACACACAAAAAAAAAAAGA [CACACA_site499],10.1
21,CGCTTTATTTATATATGTACATATATATATATATAC [XGTACX_site5012],9.33

row,Sequence,gcPBM binding intensity (ln)
1,TAGATACAGAAACACACACACACATACATATATACA [CACACA_site3437],10.2
2,CGTATGTATATATATATACACACTTCTGTGATACGA [CACACA_site1949],9.33
3,AAAAAACAGACATACACACACACACGGATATTTATA [CACACA_site7570],10.3
4,CAAAAGGATAGGCACACACACACACCGATATATATA [CACACA_site8685],10.2
5,GGAGCACCCAGACACACACACACATATATATATATA [CACACA_site336],10.1
6,AAAATTCATAAATACACACACGCACATATATATATA [CACACA_site4227],9.88
7,TTTACTTTCCCAAGTTGTACTGCTTCTAAGCTTTTT [XGTACX_site2708],9.21
8,TCATTTCACAGACACACACACACAAGATATTTCCTT [CACACA_site7774],10
9,AATGTGTATATATATACACACACATATATATATTTT [CACACA_site8596],9.75
10,TACAGACATAGACACACACACACGCATAAAAAAAAA [CACACA_site6820],10.1
11,TAAATTTTAATATGCACACAAAATGTTATATTAAAA [CACACA_site4366],9.11
12,AACAACTATTACTGCACACATTCTTACACTATATAA [CACACA_site654],9.75
13,TGTATTAATATGGTAATACACACTAATATACTTTTG [CACACA_site1610],9.38
14,TACTTACCAAAATACACACACACACTAGATATATAA [CACACA_site5096],10.3
15,CATACACCCGGACACACACACACACCCATATATAAT [CACACA_site4494],10.3
16,GCCTATATGTTTAGTTGTACTCCTAATATTATTTGT [XGTACX_site6060],9.75
17,TCATTTCACAAACACACACACACAATATATTTCCTT [CACACA_site3905],10.1
18,AAAAAAAAAAGACACACACACAATAGTATATAAATC [CACACA_site6579],10.2
19,TATATAAATAGACACACACACACATATAAATAAATA [CACACA_site7855],10.2
20,GTTAATATTTTTGGGGGTACTTAAAAAAAAAAAAAA [XGTACX_site1477],9.22
